Several values for one entry are separate records, joined by “and”; a condition that tells them apart may be missing. Equal entries are not always repeated. A number with no mark means an inactive call. Inconclusive results are not listed. Entries that show only a call come without a potency. Activity calls are given as the source filed them. Unless noted, calls come from the whole dose curve; as a rule, active = well fitted curve in the direction sought with a large enough effect; inconclusive = small, poorly fitted or top-dose-only effect, or another doubt; inactive = no such curve, though single readings can be large; an effect the other way counts as inactive or inconclusive.
Legend:
[1] = Cell Viability - BJ (AID 421; calls by dose curve;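 note: potency is the fitted concentration of half-maximal effect; cells exposed to compound for 40 hours at 37 °C before readout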); settings: BJ fibroblast viability, qHTS
How it was run: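 Luminescent ATP signal (CellTiter-Glo, 20 min at room temperature) served as the read-out of viable BJ cells after 40 hours of compound treatment. Responses were scaled between DMSO and 100 uM tamoxifen, and AC50 values were obtained by Hill modeling.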

[2] = Cell Viability - Jurkat (AID 426;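 active = dose-dependent loss of cell ATP signal giving a full or clear fitted curve, ranked by lower potency value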;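 note: potency is the fitted concentration of half-maximal effect; cells exposed to compound for 40 hours at 37 °C before ATP read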); settings: qHTS
How it was run: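 Luminescent ATP read-out (CellTiter-Glo, 20 min at room temperature) after 40 hr compound exposure at 37 °C of Jurkat E6-1 cells, 5000/well. Decreased ATP taken as cytotoxicity; AC50 from standard Hill equation.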

[3] = Cell Viability - Hek293 (AID 427;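 active = compounds whose dose-response curve shows a full or clear partial loss of cell viability, called from curve shape rather than a numeric limit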;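 note: potency is the fitted concentration of half-maximal effect; cells exposed to compound for 40 hours at 37 °C before reading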); settings: qHTS
How it was run: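 Luminescent ATP read-out (CellTiter-Glo, 20 min RT) after 40 hr compound exposure at 37 °C in complete medium. Signal normalized to DMSO (basal) and 100 uM tamoxifen (100% inhibition); concentration-response fitted with the standard Hill equation to give AC50.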

[4] = Cell Viability - MRC5 (AID 434; calls by dose curve;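 note: potency is the fitted concentration of half-maximal effect; cells exposed to compound for 40 hours at 37 °C; potency reflects cytotoxicity seen as loss of intracellular ATP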); settings: MRC5 lung fibroblast viability, qHTS
How it was run: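 ATP luminescence read-out (CellTiter-Glo, 20 min RT) after 40 hr, 37 °C compound exposure of 1500 MRC5 cells/well. Data normalized to DMSO (basal) and 100 uM tamoxifen (100% inhibition); AC50 from standard Hill equation.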

[5] = Cell Viability - Mesenchymal (AID 546); settings: mesenchymal cells viability, qHTS; series mostly up to 91.7 µM;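 note: cells exposed to compound for 40 hours before reading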
How it was run: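 Human renal mesenchymal cells (glomerulus-derived), 1000 cells/well, 5 hr 37 °C pre-incubation; compound 40 hr, 37 °C; CellTiter-Glo, 20 min RT; luminescence; AC50 via Hill equation.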

[6] = Cellular Toxicity (caspase-3) SHSY5Y (AID 657); settings: SH-SY5Y caspase-3 activation, DMSO zero, 10 µM staurosporine = 100%; series mostly up to 91.7 µM;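 note: cells exposed to compound for 16 hours at 37 °C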
How it was run: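 qHTS, SH-SY5Y, 1500 cells/well, 5 h pre-incubation 37 °C; compound 16 h 37 °C; Caspase-Glo 3/7 1 h RT; luminescence. Norm.: DMSO = 0, 10 uM staurosporine = 100%. Hill fit → AC50.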

[7] = Cellular Toxicity (caspase-3) MRC-5 (AID 659); settings: MRC-5 cells, luminescence, normalized: DMSO 0%, 10 µM staurosporine 100%; series mostly up to 91.7 µM
How it was run: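 MRC-5 fibroblasts, 1500/well; 16 h cpd, 37 °C; Caspase-Glo 3/7, 1 h RT; lumi read. Norm: DMSO = 0%, 10 uM staurosporine = 100%. Hill-fit AC50 from qHTS conc-response.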

[8] = Cellular Toxicity (caspase-3) Mesangial (AID 660); settings: mesangial cells, normalized: DMSO 0%, 100 µM tamoxifen 100%; series mostly up to 91.7 µM;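 note: combined caspase 3 and 7 activity read by Caspase-Glo luminescence; cells exposed to compound for 16 h before the caspase read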
How it was run: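 Luminescent Caspase-Glo 3/7 readout (aminoluciferin substrate cleavage, 20 min RT) after 16 h compound exposure at 37 °C of normal human mesangial cells. Signal increase normalized between DMSO basal and 100 uM tamoxifen; Hill-equation AC50.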

[9] = Cellular Toxicity (caspase-3) SK-N-SH (AID 661); settings: SK-N-SH caspase-3 activation, qHTS; series mostly up to 91.7 µM;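 note: cells exposed to compound for 16 hours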
How it was run: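 Luminescent Caspase-Glo 3/7 read-out after 16 hr compound exposure of SK-N-SH neuroblastoma cells at 37 °C. Signal increase normalized to DMSO (basal) and 10 uM staurosporine (100%); AC50 from Hill equation fits of qHTS concentration-response data.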

[10] = Cellular Toxicity (caspase-3) Hek293 (AID 664); settings: HEK293 caspase-3 activation, DMSO = 0%, 100 µM tamoxifen = 100%; at 92.2 µM (top of the series);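 note: cells exposed to compound for 16 h at 37 °C before readout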
How it was run: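 Luminescent Caspase-Glo 3/7 readout (aminoluciferin release) in HEK293 cells after 16 h compound treatment, 37 °C. Normalization: DMSO = basal, 100 uM tamoxifen = 100% stimulation. Concentration-response fitted with standard Hill equation for AC50.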

[11] = Cellular Toxicity (caspase-3) N2a (AID 665); settings: N2a cells, luminescence, normalized: DMSO 0%, 10 µM staurosporine 100%; series mostly up to 92.2 µM;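 note: compound exposure lasted 16 h at 37 °C before readout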
How it was run: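 Luminescent Caspase-Glo 3/7 readout in N2a mouse neuroblastoma cells after 16 h compound exposure at 37 °C. Signal scaled to DMSO (basal) and 10 uM staurosporine (100%). Concentration-response fitted with Hill equation for AC50.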

[12] = Cell Viability - LYMP1-002 - Assay at 16 hr (AID 948); settings: LYMP1-002 lymphoblastoid cell viability; series mostly up to 92.2 µM
How it was run: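 Seed 2500 LYMP1-002 cells per well in complete medium and hold 5 hr at 37 C. Add compound across a concentration series and incubate 16 hr at 37 C. Add CellTiter-Glo, wait 30 min at room temperature, read luminescence.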

[13] = MultiTox-Fluor Cytotoxicity Assay - LYMP1-003 - Dead Cells (AID 961); settings: LYMP1-003 lymphoblastoid cells, dead-cell protease fluorescence; series mostly up to 92.2 µM; note: nearly all actives have a fitted effect of over 70% in size
How it was run: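 Human lymphoblastoid LYMP1-003 cells (2500/well) were treated with compounds for 16 hr at 37 C in complete medium. Dead-cell protease release was read by bis-AAF-R110 fluorescence (Ex/Em 485/520). AC50 came from Hill fits, normalized to DMSO and 15 uM tetraoctylammonium bromide.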

[14] = MultiTox-Fluor Cytotoxicity Assay - LYMP1-003 - Live Cells (AID 962); settings: LYMP1-003 lymphoblastoid cells, MultiTox-Fluor live-cell protease fluorescence; series mostly up to 92.2 µM;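 note: cells exposed to compound for 16 hours at 37 °C; cytotoxic hits lower the live-cell protease signal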
How it was run: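 Readout: live-cell fluorescence (Ex/Em=405/510) from GF-AFC cleavage after 60 min MultiTox-Fluor reagent at room temperature. Lymphoblastoid LYMP1-003 cells, 16 hr compound treatment, 37 C. Concentration-response fitted to standard Hill equation for AC50.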

[15] = Cell Viability - LYMP1-003 - Assay at 24 hr (AID 963); settings: LYMP1-003 lymphoblastoid cell viability; series mostly up to 92.2 µM
How it was run: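 CellTiter-Glo luminescence (intracellular ATP) read after 24 hr, 37 C compound exposure of 2500 LYMP1-003 human lymphoblastoid cells/well in complete medium; qHTS concentration series; AC50 via standard Hill equation.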

[16] = Cell Viability - LYMP2-008 (AID 980); settings: LYMP2-008 lymphoblastoid cell viability, qHTS; series mostly up to 92.2 µM; note: nearly all actives have a fitted effect of over 60% in size; note: potency is the fitted concentration of half-maximal effect
How it was run: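 Luminescent ATP read-out (CellTiter-Glo, 30 min RT) after 24 hr compound exposure at 37 C of human lymphoblastoid cells in complete medium. Decrease in ATP taken as cytotoxicity; AC50 derived by standard Hill fit of qHTS concentration-response data.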

[17] = qHTS Assay for Identification of Small Molecule Inducers of Hypoxia Response (AID 2120; active = well fitted curve in the direction sought with a large enough effect in the signal ratio, with a control signal flat, not every such curve was filed as active; the % refers to the signal ratio); settings: hypoxia response reporter cells, beta-lactamase ratio readout; series mostly up to 104 µM
How it was run: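 Read-out: CCF4 FRET emission ratio 460nm/530nm (excitation 405nm), converted to %Activity, with AC50 fitted across a compound titration. ME-180 cells carried an HRE-driven beta-lactamase reporter; compound exposure 17 h, 37 degrees C.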

[18] = molecular target: Peroxisome proliferator-activated receptor alpha (Homo sapiens) (UniProt Q07869); assay: qHTS assay for small molecule agonists of the peroxisome proliferator-activated receptor alpha (PPARalpha) signaling pathway (AID 651778); settings: PathHunter PPARalpha complementation, chemiluminescence, 6 h; active compounds read high
Peroxisome proliferator-activated receptor alpha (Homo sapiens), sequence (Q07869 whole entry, looked up, the tested form may be a part): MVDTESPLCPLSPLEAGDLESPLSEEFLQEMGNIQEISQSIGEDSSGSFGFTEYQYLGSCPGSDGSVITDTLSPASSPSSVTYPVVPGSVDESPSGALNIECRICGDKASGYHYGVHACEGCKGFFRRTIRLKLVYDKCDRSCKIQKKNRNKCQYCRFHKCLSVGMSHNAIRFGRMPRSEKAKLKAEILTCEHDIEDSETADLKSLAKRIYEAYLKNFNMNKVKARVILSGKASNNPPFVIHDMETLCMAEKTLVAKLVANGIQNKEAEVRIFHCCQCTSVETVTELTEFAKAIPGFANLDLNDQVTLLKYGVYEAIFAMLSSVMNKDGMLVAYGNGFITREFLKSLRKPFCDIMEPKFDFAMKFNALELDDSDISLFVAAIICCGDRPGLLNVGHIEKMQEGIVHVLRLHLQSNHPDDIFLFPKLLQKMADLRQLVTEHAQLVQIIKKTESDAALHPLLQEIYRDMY
How it was run: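 Enzyme-fragment complementation assay in which ligand-bound PPARalpha translocates and forms an active enzyme that generates chemiluminescence. Cells were plated overnight, exposed to compound for 6 hr at 37 C, and then given detection reagent for 60 min at room temperature.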

[19] = qHTS assay for small molecule agonists of the antioxidant response element (ARE) signaling pathway measured by Nrf2-dependant transcriptional activity - cell viability counter screen (AID 720653; active = well fitted curve in the direction sought with a large enough effect in the repeat runs; an effect the other way counts as inactive or inconclusive); settings: ARE-bla HepG2 viability, CellTiter-Glo ATP luminescence, 16 h; active compounds read low
How it was run: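 ARE-bla HepG2 cells treated with compounds for 16 h at 37C; this counter screen measures viability as intracellular ATP by CellTiter-Glo luminescence after 30 min at room temperature.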

[20] = qHTS assay for cell viability of the p53RE-bla HCT-116 cell line (AID 743292); settings: p53RE-bla HCT-116 viability, ATP luminescence, 16 h; series mostly up to 95 µM; note: nearly all actives have a fitted effect of over 55% in size
How it was run: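 Intracellular ATP of p53RE-bla HCT-116 cells measured by luciferase luminescence following 16 h compound incubation at 37 C; DMSO-only wells served as vehicle controls.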

SMILES | Potency [1] [µM] | Potency [2] | Potency [3] [µM] | Potency [4] [µM] | Potency [5] | outcome [6] | outcome [7] | outcome [8] | Potency [9] | caspase-3 activation [10] | outcome [11] | outcome [12] | Potency [13] | outcome [14] | outcome [15] | Potency [16] | Potency [17] | max response [18] | max response [19] | Potency [20]
C=CCOCC1CO1 (stereo not given) | > 92 | > 92 µM | > 92 | > 92 | inactive | inactive | inactive | inactive | inactive | 2.83% | inactive | inactive | inactive | inactive | inactive | inactive | inactive | 11.4% | 2.37% | inactive
CCC(Cl)[N+](=O)[O-] (stereo not given) | > 92 | > 92 µM | > 92 | > 92 | inactive | inactive | inactive | inactive | inactive | -0.0531% | inactive | inactive | inactive | inactive | inactive | inactive | inactive | 11.6% | -4.85% | inactive
CCCCCCCCCCCCCl | > 92 | > 92 µM | > 92 | > 92 | inactive | inactive | inactive | inactive | inactive | 2.31% | inactive | inactive | inactive | inactive | inactive | inactive | inactive | -2.89% | -2.45% | inactive
C=CC(=O)OCC(C)C | > 92 | > 92 µM | > 92 | > 92 | inactive | inactive | inactive | inactive | inactive | -0.317% | inactive | inactive | inactive | inactive | inactive | inactive | inactive | 3.76% | -10.1% | inactive
CCCBr | > 92 | > 92 µM | > 92 | > 92 | inactive | inactive | inactive | inactive | inactive | 2.6% | inactive | inactive | inactive | inactive | inactive | inactive | inactive | -0.188% | -3.32% | inactive
Nc1ccc(Cc2ccc(N)cc2)cc1 | > 92 | > 92 µM | > 92 | > 92 | inactive | inactive | inactive | inactive | inactive | 0.697% | inactive | inactive | inactive | inactive | inactive | inactive | inactive | -4.91% and -1.61% | -0.954% and 9.87% | inactive
Nc1cccc2ccccc12 | > 92 | 33 µM (active) | > 92 | > 92 | inactive | inactive | inactive | inactive | inactive | 156% (active) | inactive | inactive | inactive | inactive | inactive | 39.8 µM (active) | inactive | -2.99% | -19.6% | inactive
Nn1cnnc1 | > 92 | > 92 µM | > 92 | > 92 | inactive | inactive | inactive | inactive | inactive | 0.966% | inactive | inactive | inactive | inactive | inactive | inactive | inactive | -0.452% | -3.98% | inactive
CC(=O)[O-].CC(=O)[O-].CC(=O)[O-].[Cr+3] | > 92 | > 92 µM | > 92 | > 92 | inactive | inactive | inactive | inactive | inactive | 1.42% | inactive | inactive | inactive | inactive | inactive | inactive | inactive | -3.23% | 2.78% | inactive
CC(=O)CCC(C)=O | > 92 | > 92 µM | > 92 | > 92 | inactive | inactive | inactive | inactive | inactive | 0.261% | inactive | inactive | inactive | inactive | inactive | inactive | inactive | -3.42% | 0.0815% | inactive
Cc1ccccc1[N+](=O)[O-] | > 92 | > 92 µM | > 92 | > 92 | inactive | inactive | inactive | inactive | inactive | -0.618% | inactive | inactive | inactive | inactive | inactive | inactive | inactive | 2.03% | 11.5% | inactive

Source: PubChem BioAssay (NCATS)
